Laboratory results from the supplement of paper PMC11732987, “Enantioselective OTUD7B fragment discovery through chemoproteomics screening and high-throughput optimisation” (Communications Chemistry, 2025).

How the values were obtained:
Experiment in all cases: log2 ratio of Biotin-Ahx-Ub-VS probe labelling (fragment/DMSO); higher = less target engagement (more negative = stronger competition), active = hit call of the paper (q ≤ 0.05, log2 ratio ≤ -1)
Settings in all cases: compound concentration: 200 uM; treatment time: 3 h
[1] = molecular target: T1, USP42 (UniProt Q9H9J4)
T1 sequence (whole entry): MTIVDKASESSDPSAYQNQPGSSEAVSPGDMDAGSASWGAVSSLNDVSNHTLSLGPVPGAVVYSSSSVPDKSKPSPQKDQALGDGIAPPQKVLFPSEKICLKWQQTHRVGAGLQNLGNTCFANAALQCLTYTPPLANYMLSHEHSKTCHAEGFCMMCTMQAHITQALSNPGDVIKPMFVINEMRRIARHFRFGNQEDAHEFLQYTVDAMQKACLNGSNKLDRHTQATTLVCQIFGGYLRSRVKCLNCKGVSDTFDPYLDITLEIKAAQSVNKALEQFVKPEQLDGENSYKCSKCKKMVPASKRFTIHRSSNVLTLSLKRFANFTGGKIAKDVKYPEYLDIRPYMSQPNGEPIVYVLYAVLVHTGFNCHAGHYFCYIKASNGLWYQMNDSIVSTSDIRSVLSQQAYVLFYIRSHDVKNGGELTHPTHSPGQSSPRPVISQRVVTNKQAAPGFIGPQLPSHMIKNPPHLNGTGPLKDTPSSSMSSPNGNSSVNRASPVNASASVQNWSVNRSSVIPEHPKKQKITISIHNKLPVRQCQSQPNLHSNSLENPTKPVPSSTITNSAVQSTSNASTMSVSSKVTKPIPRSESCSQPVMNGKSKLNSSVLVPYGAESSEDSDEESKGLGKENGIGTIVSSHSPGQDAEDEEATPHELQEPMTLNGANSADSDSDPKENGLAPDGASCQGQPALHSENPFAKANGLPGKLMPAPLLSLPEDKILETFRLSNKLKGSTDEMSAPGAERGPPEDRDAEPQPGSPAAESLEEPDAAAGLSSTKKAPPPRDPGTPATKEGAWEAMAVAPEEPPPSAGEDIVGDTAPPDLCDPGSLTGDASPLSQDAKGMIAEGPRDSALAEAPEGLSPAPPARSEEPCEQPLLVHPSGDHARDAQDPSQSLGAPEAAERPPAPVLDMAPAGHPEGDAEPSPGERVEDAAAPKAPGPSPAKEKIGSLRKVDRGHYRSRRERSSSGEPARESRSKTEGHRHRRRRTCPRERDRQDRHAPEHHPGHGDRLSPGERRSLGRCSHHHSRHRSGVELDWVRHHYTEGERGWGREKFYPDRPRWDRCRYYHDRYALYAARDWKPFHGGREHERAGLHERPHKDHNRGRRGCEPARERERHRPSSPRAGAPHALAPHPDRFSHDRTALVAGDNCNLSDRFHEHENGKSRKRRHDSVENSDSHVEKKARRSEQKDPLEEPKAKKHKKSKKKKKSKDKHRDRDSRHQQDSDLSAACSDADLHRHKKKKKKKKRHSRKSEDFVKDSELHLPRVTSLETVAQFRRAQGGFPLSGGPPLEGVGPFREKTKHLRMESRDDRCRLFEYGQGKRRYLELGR
Method in brief: (§1)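 Labelled DUBs from HEK293T lysate were NeutrAvidin-enriched, digested with LysC and trypsin, and run by diaPASEF LC-MS/MS. Before that, each 495 µg sample in Tris/CHAPS/IGEPAL buffer with protease inhibitors was treated in triplicate with fragment at 200 µM or vehicle for 3 h, then with Biotin-Ahx-Ub-VS at 0.5 µM final for 1 h. Values are average log2 ratios of fragment over vehicle by unpaired t-test, based on global-median-normalised Spectronaut label-free quantities from proteins with ≥2 unique peptides.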

[2] = molecular target: USP46 (UniProt P62068)
Sequence of USP46 (P62068 whole entry): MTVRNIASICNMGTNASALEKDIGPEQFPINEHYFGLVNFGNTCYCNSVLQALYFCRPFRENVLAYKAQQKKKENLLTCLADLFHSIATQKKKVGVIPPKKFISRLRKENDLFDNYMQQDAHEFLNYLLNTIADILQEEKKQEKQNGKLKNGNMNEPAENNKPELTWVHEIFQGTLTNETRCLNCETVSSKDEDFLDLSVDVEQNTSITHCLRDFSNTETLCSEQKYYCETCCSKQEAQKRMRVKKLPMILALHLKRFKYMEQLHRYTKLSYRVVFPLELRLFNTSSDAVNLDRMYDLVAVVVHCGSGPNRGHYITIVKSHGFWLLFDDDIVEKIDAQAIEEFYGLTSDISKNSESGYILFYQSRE
Method in brief: as §1

[3] = molecular target: T2, USP47 (UniProt Q96K76)
T2 sequence (whole entry): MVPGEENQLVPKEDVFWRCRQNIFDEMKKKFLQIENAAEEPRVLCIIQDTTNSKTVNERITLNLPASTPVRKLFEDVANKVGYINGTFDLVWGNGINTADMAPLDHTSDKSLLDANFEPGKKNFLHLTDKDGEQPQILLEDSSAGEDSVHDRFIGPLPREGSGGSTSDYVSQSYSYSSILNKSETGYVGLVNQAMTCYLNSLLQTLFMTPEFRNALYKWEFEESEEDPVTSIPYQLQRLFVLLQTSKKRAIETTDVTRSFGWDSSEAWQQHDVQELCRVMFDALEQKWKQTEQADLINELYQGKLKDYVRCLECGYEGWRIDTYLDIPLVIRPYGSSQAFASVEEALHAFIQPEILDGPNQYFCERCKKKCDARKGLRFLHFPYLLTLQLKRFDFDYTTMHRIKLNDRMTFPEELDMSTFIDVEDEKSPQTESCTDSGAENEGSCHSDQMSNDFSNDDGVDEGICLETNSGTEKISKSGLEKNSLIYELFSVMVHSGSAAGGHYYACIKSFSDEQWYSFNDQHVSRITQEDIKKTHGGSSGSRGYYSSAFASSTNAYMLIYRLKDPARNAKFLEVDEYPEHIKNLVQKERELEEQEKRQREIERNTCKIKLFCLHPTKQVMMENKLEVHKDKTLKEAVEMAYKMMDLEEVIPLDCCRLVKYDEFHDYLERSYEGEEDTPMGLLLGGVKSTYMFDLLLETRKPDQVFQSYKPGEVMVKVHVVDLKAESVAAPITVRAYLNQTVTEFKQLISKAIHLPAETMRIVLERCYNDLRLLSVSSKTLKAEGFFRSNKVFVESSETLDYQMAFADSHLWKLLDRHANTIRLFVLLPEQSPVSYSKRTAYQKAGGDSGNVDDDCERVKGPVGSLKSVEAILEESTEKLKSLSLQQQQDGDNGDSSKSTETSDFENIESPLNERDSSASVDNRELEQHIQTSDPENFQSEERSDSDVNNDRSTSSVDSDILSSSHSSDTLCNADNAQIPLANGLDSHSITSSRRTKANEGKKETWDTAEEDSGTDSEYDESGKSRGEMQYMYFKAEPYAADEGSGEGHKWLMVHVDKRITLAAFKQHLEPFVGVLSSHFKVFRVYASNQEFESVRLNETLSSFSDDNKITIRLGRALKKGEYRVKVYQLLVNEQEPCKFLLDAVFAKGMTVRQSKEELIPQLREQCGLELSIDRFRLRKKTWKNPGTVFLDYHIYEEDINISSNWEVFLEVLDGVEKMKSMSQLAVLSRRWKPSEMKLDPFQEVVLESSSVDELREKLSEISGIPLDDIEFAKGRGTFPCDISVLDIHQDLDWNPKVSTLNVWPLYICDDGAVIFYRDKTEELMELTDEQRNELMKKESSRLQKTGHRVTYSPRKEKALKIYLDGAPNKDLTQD
Method in brief: as §1

[4] = molecular target: T3, USP48 (UniProt Q86UV5)
T3 sequence (whole entry): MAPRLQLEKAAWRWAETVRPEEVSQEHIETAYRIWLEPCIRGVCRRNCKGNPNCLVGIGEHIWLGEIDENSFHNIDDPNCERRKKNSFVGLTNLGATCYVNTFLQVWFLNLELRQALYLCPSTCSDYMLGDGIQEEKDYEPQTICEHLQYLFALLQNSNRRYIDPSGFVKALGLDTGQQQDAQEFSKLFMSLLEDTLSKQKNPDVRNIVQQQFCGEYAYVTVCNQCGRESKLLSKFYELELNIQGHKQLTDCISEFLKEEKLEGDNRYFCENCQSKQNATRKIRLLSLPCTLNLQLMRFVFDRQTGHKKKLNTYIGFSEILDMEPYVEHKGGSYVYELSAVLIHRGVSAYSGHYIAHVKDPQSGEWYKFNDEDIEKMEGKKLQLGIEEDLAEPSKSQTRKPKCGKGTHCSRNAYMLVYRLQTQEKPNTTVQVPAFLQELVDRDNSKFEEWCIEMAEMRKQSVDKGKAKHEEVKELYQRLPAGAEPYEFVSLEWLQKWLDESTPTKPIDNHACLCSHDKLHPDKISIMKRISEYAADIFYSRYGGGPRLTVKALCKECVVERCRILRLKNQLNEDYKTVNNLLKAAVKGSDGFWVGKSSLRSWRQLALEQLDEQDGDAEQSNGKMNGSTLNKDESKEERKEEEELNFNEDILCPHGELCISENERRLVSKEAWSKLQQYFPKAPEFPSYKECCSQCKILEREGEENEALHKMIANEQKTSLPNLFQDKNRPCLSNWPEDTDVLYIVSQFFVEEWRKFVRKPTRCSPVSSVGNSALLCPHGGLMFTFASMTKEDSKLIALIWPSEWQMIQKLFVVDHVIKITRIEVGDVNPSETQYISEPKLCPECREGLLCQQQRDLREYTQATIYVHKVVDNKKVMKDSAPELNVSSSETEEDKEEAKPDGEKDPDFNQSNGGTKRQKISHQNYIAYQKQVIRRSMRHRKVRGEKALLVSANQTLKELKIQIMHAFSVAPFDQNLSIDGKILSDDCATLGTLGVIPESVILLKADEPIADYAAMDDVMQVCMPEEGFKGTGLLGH
Method in brief: as §1

[5] = molecular target: T4, USP5 (UniProt P45974)
T4 sequence (whole entry): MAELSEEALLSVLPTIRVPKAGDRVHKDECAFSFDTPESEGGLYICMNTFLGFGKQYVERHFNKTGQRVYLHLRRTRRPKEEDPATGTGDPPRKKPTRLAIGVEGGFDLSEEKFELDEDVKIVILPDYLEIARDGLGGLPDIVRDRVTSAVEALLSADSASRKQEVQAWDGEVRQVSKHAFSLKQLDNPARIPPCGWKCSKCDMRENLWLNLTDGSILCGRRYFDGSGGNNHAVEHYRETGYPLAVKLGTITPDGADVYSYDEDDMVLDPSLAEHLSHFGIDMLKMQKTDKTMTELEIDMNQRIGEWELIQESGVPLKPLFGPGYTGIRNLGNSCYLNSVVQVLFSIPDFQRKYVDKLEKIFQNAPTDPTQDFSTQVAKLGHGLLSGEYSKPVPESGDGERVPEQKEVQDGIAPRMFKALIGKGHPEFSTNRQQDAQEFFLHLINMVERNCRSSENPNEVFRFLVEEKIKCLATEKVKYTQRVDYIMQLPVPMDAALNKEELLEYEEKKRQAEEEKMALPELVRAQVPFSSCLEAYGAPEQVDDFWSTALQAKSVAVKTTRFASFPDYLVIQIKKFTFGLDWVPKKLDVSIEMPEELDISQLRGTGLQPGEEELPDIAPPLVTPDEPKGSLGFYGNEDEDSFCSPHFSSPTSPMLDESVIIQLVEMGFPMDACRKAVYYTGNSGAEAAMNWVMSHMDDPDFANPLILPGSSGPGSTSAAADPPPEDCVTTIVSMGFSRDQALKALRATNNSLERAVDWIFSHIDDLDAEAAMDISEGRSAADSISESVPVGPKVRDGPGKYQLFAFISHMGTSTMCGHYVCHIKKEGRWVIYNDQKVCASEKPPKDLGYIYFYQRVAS
Method in brief: as §1

[6] = molecular target: USP54 (UniProt Q70EL1)
Sequence of USP54 (Q70EL1 whole entry): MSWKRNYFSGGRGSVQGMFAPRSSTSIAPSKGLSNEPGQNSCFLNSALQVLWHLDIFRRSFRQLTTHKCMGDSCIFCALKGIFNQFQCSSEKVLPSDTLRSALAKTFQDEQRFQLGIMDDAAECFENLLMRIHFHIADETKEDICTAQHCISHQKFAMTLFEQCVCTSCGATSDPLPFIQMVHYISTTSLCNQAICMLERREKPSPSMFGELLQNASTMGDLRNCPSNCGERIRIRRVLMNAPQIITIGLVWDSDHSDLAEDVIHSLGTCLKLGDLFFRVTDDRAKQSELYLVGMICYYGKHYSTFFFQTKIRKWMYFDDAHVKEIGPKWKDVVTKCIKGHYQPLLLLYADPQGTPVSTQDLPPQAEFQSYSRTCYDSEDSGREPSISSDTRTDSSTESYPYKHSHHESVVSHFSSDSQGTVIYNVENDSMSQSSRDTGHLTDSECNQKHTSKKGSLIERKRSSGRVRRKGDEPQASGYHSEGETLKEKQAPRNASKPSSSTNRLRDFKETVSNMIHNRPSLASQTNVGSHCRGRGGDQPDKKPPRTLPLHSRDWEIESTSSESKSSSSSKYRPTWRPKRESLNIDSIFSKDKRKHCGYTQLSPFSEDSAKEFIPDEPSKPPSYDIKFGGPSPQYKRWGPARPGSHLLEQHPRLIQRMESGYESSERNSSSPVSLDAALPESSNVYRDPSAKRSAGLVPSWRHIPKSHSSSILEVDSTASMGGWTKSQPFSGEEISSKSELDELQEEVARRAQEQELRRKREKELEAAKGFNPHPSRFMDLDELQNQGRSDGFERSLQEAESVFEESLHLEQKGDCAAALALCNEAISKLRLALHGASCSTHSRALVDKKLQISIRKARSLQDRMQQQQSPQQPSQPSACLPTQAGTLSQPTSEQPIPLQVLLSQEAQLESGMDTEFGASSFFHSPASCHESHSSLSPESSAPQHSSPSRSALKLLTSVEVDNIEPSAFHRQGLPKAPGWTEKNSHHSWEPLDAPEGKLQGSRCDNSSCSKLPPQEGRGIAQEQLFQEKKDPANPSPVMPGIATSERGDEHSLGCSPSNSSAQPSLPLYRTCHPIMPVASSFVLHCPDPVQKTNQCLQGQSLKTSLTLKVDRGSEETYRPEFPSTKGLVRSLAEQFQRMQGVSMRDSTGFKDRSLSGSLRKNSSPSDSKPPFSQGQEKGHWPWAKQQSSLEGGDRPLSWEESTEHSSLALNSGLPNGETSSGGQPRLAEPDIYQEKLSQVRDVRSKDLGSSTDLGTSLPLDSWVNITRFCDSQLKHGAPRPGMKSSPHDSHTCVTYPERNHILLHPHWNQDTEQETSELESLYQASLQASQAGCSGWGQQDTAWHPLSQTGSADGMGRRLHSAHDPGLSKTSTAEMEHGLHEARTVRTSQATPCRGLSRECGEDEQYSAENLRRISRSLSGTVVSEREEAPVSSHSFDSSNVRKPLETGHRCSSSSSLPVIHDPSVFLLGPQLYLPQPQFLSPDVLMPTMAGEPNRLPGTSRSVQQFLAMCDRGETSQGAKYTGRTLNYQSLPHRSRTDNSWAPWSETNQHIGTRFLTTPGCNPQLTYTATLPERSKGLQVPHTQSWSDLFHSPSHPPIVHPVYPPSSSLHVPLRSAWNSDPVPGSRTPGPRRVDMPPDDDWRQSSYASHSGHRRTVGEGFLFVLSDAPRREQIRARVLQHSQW
Method in brief: as §1

[7] = molecular target: USP7 (UniProt Q93009)
Method in brief: as §1

[8] = molecular target: T5, USP8 (UniProt P40818)
T5 sequence (whole entry): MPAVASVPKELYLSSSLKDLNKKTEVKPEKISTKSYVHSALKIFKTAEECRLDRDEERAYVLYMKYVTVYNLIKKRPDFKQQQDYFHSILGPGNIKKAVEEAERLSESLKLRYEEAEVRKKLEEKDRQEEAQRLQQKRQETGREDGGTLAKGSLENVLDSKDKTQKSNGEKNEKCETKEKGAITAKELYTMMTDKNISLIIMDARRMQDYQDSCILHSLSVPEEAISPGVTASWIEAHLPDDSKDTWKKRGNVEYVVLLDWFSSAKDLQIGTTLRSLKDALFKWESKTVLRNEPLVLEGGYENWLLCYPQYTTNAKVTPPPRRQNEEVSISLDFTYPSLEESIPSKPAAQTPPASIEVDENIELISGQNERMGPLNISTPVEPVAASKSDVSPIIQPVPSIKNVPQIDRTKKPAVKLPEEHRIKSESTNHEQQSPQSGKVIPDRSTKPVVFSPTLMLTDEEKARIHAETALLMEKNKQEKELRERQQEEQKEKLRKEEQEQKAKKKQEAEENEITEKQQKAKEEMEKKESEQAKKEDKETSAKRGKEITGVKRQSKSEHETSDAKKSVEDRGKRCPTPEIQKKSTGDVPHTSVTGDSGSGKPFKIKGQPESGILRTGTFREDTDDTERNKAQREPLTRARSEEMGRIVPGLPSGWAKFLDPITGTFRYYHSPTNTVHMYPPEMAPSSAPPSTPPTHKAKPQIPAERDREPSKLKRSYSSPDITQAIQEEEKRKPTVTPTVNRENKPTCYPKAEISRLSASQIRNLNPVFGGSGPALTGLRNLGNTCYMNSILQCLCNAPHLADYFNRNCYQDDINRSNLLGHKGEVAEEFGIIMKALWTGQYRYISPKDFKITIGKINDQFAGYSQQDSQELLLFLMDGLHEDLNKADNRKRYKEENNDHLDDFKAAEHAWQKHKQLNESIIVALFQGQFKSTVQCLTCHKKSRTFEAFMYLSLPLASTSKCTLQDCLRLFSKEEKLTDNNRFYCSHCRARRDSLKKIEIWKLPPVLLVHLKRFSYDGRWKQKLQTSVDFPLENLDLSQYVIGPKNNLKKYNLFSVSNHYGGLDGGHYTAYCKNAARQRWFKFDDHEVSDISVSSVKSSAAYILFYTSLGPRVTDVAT
Method in brief: as §1

[9] = molecular target: USP9X (UniProt Q93008)
Sequence of USP9X (Q93008 whole entry): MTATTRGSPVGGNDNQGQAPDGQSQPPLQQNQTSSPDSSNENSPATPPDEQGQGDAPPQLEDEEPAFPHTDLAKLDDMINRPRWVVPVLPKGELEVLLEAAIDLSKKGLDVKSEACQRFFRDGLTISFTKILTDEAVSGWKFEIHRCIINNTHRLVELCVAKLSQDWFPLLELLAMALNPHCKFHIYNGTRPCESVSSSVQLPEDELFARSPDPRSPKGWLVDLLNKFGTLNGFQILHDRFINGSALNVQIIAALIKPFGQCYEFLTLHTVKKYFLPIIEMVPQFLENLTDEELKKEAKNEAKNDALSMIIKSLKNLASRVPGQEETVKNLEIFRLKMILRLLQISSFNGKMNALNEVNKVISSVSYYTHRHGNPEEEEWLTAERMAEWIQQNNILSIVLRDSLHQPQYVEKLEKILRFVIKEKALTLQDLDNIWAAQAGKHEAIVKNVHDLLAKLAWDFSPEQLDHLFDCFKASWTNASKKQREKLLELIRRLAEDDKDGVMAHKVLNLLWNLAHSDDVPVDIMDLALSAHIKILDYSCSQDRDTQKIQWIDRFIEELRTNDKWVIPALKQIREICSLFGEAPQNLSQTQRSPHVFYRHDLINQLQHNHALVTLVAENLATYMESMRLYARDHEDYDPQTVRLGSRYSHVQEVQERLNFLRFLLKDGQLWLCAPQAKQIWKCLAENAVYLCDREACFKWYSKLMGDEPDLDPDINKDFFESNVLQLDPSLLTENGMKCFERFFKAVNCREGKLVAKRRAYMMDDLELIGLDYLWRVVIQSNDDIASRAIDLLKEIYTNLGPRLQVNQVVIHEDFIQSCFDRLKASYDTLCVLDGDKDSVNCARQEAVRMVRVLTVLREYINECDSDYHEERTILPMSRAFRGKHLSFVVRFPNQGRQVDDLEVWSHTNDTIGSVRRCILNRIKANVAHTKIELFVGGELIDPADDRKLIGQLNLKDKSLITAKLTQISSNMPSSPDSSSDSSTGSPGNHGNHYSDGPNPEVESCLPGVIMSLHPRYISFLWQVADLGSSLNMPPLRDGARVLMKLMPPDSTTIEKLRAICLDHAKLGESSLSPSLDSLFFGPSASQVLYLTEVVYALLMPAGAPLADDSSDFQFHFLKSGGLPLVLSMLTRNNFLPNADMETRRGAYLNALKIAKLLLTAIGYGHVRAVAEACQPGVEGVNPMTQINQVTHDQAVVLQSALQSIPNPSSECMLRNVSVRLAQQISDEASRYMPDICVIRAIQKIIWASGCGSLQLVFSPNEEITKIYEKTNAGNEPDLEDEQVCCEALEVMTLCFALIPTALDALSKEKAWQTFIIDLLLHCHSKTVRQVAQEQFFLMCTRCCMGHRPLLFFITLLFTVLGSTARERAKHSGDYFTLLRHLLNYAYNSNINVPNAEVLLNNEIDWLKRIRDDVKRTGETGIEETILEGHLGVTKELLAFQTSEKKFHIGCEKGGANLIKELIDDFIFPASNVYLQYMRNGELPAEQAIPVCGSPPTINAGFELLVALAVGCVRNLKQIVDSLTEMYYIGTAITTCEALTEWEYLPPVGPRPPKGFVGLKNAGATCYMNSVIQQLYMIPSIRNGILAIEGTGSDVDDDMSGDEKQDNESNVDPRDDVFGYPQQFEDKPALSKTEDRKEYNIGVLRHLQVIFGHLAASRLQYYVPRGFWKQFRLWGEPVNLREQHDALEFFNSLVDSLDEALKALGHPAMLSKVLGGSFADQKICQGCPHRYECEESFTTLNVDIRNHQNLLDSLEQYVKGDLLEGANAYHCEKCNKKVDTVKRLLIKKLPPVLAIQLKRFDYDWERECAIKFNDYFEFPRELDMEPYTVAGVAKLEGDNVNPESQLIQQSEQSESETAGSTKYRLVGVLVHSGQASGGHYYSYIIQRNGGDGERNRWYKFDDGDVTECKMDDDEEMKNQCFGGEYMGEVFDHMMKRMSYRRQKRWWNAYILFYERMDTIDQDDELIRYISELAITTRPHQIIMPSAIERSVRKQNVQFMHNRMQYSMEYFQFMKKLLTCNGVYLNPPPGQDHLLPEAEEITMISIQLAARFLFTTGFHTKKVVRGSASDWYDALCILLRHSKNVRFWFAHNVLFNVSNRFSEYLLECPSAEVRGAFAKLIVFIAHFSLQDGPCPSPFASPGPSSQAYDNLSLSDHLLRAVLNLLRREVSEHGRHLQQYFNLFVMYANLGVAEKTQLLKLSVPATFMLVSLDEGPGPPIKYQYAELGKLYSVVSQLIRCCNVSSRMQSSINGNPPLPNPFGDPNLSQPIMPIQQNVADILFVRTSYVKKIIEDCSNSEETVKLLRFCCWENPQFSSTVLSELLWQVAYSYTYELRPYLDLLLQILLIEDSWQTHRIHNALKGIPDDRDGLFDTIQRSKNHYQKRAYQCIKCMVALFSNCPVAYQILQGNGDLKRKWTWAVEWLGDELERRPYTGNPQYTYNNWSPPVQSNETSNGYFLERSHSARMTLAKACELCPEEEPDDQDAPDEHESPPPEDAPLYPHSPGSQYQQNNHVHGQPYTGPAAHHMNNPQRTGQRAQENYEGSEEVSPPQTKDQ
Method in brief: as §1

[10] = molecular target: UniProt O00487
Sequence of UniProt O00487 (O00487 whole entry): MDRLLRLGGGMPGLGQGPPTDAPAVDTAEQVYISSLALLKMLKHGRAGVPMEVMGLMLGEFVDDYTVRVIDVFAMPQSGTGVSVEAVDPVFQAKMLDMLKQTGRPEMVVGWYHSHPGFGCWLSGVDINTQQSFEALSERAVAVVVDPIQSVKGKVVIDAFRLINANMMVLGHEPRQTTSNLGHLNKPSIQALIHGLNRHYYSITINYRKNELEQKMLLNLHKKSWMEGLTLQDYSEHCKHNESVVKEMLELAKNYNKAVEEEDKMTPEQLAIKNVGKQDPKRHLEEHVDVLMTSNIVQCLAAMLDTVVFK
Method in brief: as §1

Measured: log2 ratio of Biotin-Ahx-Ub-VS probe labelling

CC1CCc2onc(CNC(=O)CCl)c2C1 (stereo not given)
inactive: [1] 0.0513 | [2] 0.0919 | [3] -0.0836 | [4] 0.185 | [5] 0.386 | [6] 0.0792 | [7] -0.00387 | [8] -0.212 | [9] -0.154 | [10] 0.0127
